The source of these data is PubChem BioAssay (NCI).

What all share (test): NCI-60 one-dose screen, 48 h (100 = growth as untreated, 0 = no growth, -100 = all killed)
In one experiment the test system is RPMI-8226 leukemia. Particulars: 10 µM unless noted.
The next experiment concerns OVCAR-8 ovarian. Particulars: 10 µM unless noted.
For a further experiment, the system named is OVCAR-5 ovarian. To be noted: 10 µM unless noted.
The next experiment relates to SK-OV-3 ovarian. Particulars: 10 µM unless noted.
In a further experiment the test system is OVCAR-3 ovarian. Particulars: 10 µM unless noted.
A further experiment deals with HS 578T breast. To be noted: 10 µM unless noted.
Another experiment concerns NCI/ADR-RES ovarian. Particulars: 10 µM unless noted.
A further experiment concerns T-47D breast. To be noted: 10 µM unless noted.
For the next experiment, the system named is BT-549 breast. To be noted: 10 µM unless noted.
The next experiment concerns MDA-MB-435 melanoma. Particulars: 10 µM unless noted.
Another experiment concerns SW-620 colon. To be noted: 10 µM unless noted.
Another experiment has as its system MCF7 breast. To be noted: 10 µM.
Another experiment has as its system HCT-116 colon. Particulars: 10 µM unless noted.
For the next experiment, the system named is HCC-2998 colon. Particulars: 10 µM unless noted.
The subject of another experiment is KM12 colon. Particulars: 10 µM unless noted.
For a further experiment, the system named is IGROV1 ovarian. Particulars: 10 µM unless noted.

This is part of a sample that, as a whole, favours compounds with a hit. Of some 83,000 tested, about 20% had one in any assay.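 In brief: 96-well plates, 48 h treatment, single concentration, percent growth endpoint.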 Unmarked numbers belong to inactive results. Activity calls are given as the source filed them. The calls were made as follows: active = growth percent below 10; inactive = the rest.

For the molecule `COc1cc(NC(=O)CCSc2nc3ccccc3c(=O)n2Cc2ccccc2)cc(OC)c1OC`, the growth is 56.9% in the experiment with RPMI-8226 leukemia; 79.3% in the experiment on OVCAR-8 ovarian; 91% with OVCAR-5 ovarian; 99.3% with SK-OV-3 ovarian; 88.1% in the experiment with OVCAR-3 ovarian; 77.3% in the experiment with HS 578T breast. Moreover, the growth in the experiment on NCI/ADR-RES ovarian was 82.1%; in the experiment with T-47D breast, 78.1%; in the experiment with BT-549 breast, 86%; in the experiment with MDA-MB-435 melanoma, 89.9%; with SW-620 colon it was 93.6%; in the experiment on MCF7 breast, 84.1%. In addition, the growth was 83.7% with HCT-116 colon, 99.6% with HCC-2998 colon and 87.1% in the experiment with KM12 colon.

For `c1ccc(-c2ccc(-c3nc4ccccc4[nH]3)cc2)cc1`, the growth is 51.2% in the experiment with RPMI-8226 leukemia; 89.4% in the experiment on OVCAR-8 ovarian; 106% in the experiment with OVCAR-5 ovarian; 89.3% in the experiment with SK-OV-3 ovarian; 86.2% in the experiment with OVCAR-3 ovarian; 94.5% with HS 578T breast. For the same molecule, the growth with NCI/ADR-RES ovarian was 86.7%; in the experiment on T-47D breast, 86.6%; in the experiment with BT-549 breast it was 94.2%; with MDA-MB-435 melanoma, 82.4%; in the experiment with SW-620 colon, 101%; with MCF7 breast, 76.3%. For the same molecule, the growth is 74.1% in the experiment on HCT-116 colon and 84.6% with KM12 colon.

As for `N#C/C(=C1\SC(=O)CN1c1ccccc1)c1nc2ccccc2s1`, the growth is 83.7% in the experiment on RPMI-8226 leukemia; 94.9% with OVCAR-8 ovarian; 103% with OVCAR-5 ovarian; 99.1% with SK-OV-3 ovarian; 87% in the experiment with OVCAR-3 ovarian; 94.3% with HS 578T breast. For the same molecule, the growth with NCI/ADR-RES ovarian is 89.2%; in the experiment with T-47D breast it was 73.6%; in the experiment on BT-549 breast, 103%; in the experiment on MDA-MB-435 melanoma it was 102%; with SW-620 colon it was 93.5%; with MCF7 breast, 73.8%. Besides, the values for the growth in the experiment with HCT-116 colon, with HCC-2998 colon and in the experiment on KM12 colon were 89%, 97.3% and 98.4%, respectively.

As to `COc1cc(C2CC(c3ccc(Nc4nc(NCCO)nc(N5CCOCC5)n4)cc3)=NN2c2cc(Cl)cc(Cl)c2)cc(OC)c1OC` (stereo not drawn), the growth with RPMI-8226 leukemia is 33.4%; with OVCAR-8 ovarian, 48.8%; in the experiment on OVCAR-5 ovarian, 74.4%; in the experiment with IGROV1 ovarian, 55%; in the experiment with OVCAR-3 ovarian it was 56.9%; in the experiment with HS 578T breast it was 22.6%. Also, the growth in the experiment with NCI/ADR-RES ovarian is 48.8%; in the experiment on T-47D breast it was 41.4%; in the experiment with BT-549 breast, 75.3%; in the experiment with MDA-MB-435 melanoma, 49.6%; in the experiment on SW-620 colon it was 81.6%; in the experiment with MCF7 breast it was 15.3%. The growth in the experiment with HCT-116 colon was 33.1%; with HCC-2998 colon it was 63.4%; in the experiment with KM12 colon, 37.6%.

As for `O=c1oc2ccc(F)cc2c(=O)n1-c1ccc(F)cc1F`, the growth in the experiment on RPMI-8226 leukemia is 5.47% (active); with OVCAR-8 ovarian, 23.3%; with OVCAR-5 ovarian, 64.8%; in the experiment with SK-OV-3 ovarian, -4.73% (active); in the experiment on IGROV1 ovarian, 30.1%; in the experiment with OVCAR-3 ovarian it was 4.14% (active). In addition, the growth with HS 578T breast is 12.8%; in the experiment with NCI/ADR-RES ovarian, 18.9%; with T-47D breast, -11.9% (active); with MDA-MB-435 melanoma it was 11.7%; in the experiment with SW-620 colon, 31.7%; in the experiment on MCF7 breast, 24.8%. Further, the growth with HCT-116 colon is 24.4%; with HCC-2998 colon it was 22.8%; with KM12 colon it was 12.6%.

In the case of `CN1CCN(Cc2ccc(NC(=O)c3[nH]ncc3Nc3cc(OC4CCCC4)ncn3)cc2)CC1`, the growth in the experiment with RPMI-8226 leukemia was 16.9%; in the experiment on OVCAR-8 ovarian, 42.6%; in the experiment with OVCAR-5 ovarian it was 50.5%; in the experiment with SK-OV-3 ovarian, 4.89% (active); with IGROV1 ovarian, 35%; with OVCAR-3 ovarian, 11.2%. The growth was 32.8% in the experiment on HS 578T breast; 44% in the experiment with NCI/ADR-RES ovarian; 64.1% in the experiment on T-47D breast; 41.5% in the experiment with MDA-MB-435 melanoma; 15.8% in the experiment on SW-620 colon; 10.7% with MCF7 breast. Besides, the growth in the experiment on HCT-116 colon was 4.66% (active); with KM12 colon, 21.9%.

With `COc1ccc(Br)c(/C=C2\SC(=Nc3ccc(O)cc3)NC2=O)c1`, the growth in the experiment with RPMI-8226 leukemia is 51.7%; with OVCAR-8 ovarian, 98%; in the experiment on OVCAR-5 ovarian it was 104%; in the experiment with SK-OV-3 ovarian it was 89.9%; in the experiment with IGROV1 ovarian, 94.3%; in the experiment on OVCAR-3 ovarian, 102%. Moreover, the growth is 86.5% in the experiment on HS 578T breast; 106% in the experiment on NCI/ADR-RES ovarian; 68.5% with T-47D breast; 87.2% in the experiment on MDA-MB-435 melanoma; 104% in the experiment on SW-620 colon; 70.4% with MCF7 breast. Also, the growth in the experiment on HCT-116 colon was 98.7%; in the experiment with HCC-2998 colon, 109%; in the experiment on KM12 colon, 84.2%.

As for `Cc1nc2ccccc2c(/C=C/c2ccccc2)c1C(=O)/C=C/c1ccc(Cl)cc1`, the growth in the experiment on RPMI-8226 leukemia was -36.5% (active); in the experiment on OVCAR-8 ovarian, 20.9%; in the experiment with OVCAR-5 ovarian, 14.2%; in the experiment with SK-OV-3 ovarian, 84.3%; in the experiment on IGROV1 ovarian it was 14.9%; in the experiment with HS 578T breast it was 27.9%. Also, the growth with NCI/ADR-RES ovarian was 9.61% (active); in the experiment with T-47D breast it was 13.4%; in the experiment with MDA-MB-435 melanoma, -9.81% (active); with SW-620 colon, 3.99% (active); in the experiment on MCF7 breast, 14.2%; in the experiment with HCT-116 colon it was -5.14% (active). The growth with HCC-2998 colon is 12.4%; in the experiment with KM12 colon, 21.4%.

`O=C(Nc1ccc(N2CCNCC2)cn1)c1[nH]ncc1Nc1ncnc2sc3c(c12)CCC3`: the growth in the experiment on RPMI-8226 leukemia is -38.2% (active); with OVCAR-8 ovarian, -38.9% (active); in the experiment on OVCAR-5 ovarian it was 20.7%; with SK-OV-3 ovarian, 79.8%; with IGROV1 ovarian it was 77.6%; in the experiment with OVCAR-3 ovarian it was -39.3% (active). The growth in the experiment with HS 578T breast is 73%; in the experiment on NCI/ADR-RES ovarian, 42.6%; in the experiment on T-47D breast, 43.8%; in the experiment with BT-549 breast it was 85.4%; in the experiment on MDA-MB-435 melanoma, -63.2% (active); in the experiment with SW-620 colon it was -76.1% (active). For the same molecule, the growth in the experiment on MCF7 breast was -34% (active); in the experiment on HCT-116 colon, -75% (active); with HCC-2998 colon, 33.8%; in the experiment with KM12 colon it was 53.4%.
